Out of some 2,400 compounds screened, about 220 (9.2%) were called active. Only a selection was taken, and actives are over-represented in it overall. A number with no mark means an inactive call.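 How the source made its calls: active means signal change above the mean of dofetilide-free buffer controls plus 3 SD, so a positive margin; inactive means the rest.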

For 49 compounds, signal change vs control minus 3*SD hit threshold (margin above threshold, higher = more increase) results are on record in PubChem BioAssay AID1839 (Johns Hopkins Ion Channel Center, 2009).

This experiment is described as follows: thallium signal changes without hERG – cell-based, CHO-K1 parental line, FluxOR thallium flux, counter-screen for hERG block protection project, confirmation (AID 1839).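 Further: compounds applied alone with no dofetilide to cells lacking hERG.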 Conditions: CHO-K1 parental cells, FluxOR thallium flux fluorescence; at 10 µM.
For the compound `COc1ccc(NC(=O)c2ccc(COCC(F)(F)C(F)F)cc2)cc1`, the signal change vs control minus 3*SD hit threshold (margin above threshold, higher = more increase) was -40.3%. Take `CC(C)c1nc2sc3c(=S)nc[nH]c3c2c2c1CCC2`: the signal change vs control minus 3*SD hit threshold (margin above threshold, higher = more increase) was -10.6%. With `Cc1ccc(-c2nc3c(Cl)cc(Cl)cc3c(=O)n2O)cc1`, the signal change vs control minus 3*SD hit threshold (margin above threshold, higher = more increase) is 65.6% (active).

With `O=C(Nc1cccnc1)c1cc(-c2cccs2)on1`, the signal change vs control minus 3*SD hit threshold (margin above threshold, higher = more increase) was -26.5%.

On to `O=C(NC(=S)N(CC1CCC1)CC1CCCO1)c1cccc([N+](=O)[O-])c1` (centres undefined), for which the signal change vs control minus 3*SD hit threshold (margin above threshold, higher = more increase) was -12.6%. Consider `COc1cccc2sc(Nc3nnc(-c4ccc(F)cc4)o3)nc12`, for which the signal change vs control minus 3*SD hit threshold (margin above threshold, higher = more increase) was 13.1% (active). For `COc1ccccc1C(=O)NNC(=O)C(=O)Nc1cccc(Cl)c1C`, the signal change vs control minus 3*SD hit threshold (margin above threshold, higher = more increase) is 55.6% (active). On to `COc1ccc(/C=C/C(=O)Nc2ccccc2C(=O)O)cc1`, for which the signal change vs control minus 3*SD hit threshold (margin above threshold, higher = more increase) is -18.6%. The value for `Cc1ccc(NC(=S)N2CCN(c3ccccc3F)CC2)c(C)c1` was -24.2%. As for `COc1cc(NC(=O)c2ccccc2)c(OC)cc1NC(=O)Cc1ccc(Br)cc1`, the signal change vs control minus 3*SD hit threshold (margin above threshold, higher = more increase) was -10.9%. Take `COc1ccccc1N=Nc1ccc(O)c2ncccc12`: the signal change vs control minus 3*SD hit threshold (margin above threshold, higher = more increase) was -39%.

As for `NC(=O)C1CCN(C(=O)CCC(=O)c2ccc(F)cc2)CC1`, the signal change vs control minus 3*SD hit threshold (margin above threshold, higher = more increase) is -28.7%. The value for `CCOC(=O)Cc1csc(NC(=S)NC(=O)c2ccccc2C)n1` was -13.6%.

Regarding `COc1ccc(-c2oc3ccccc3c(=O)c2OC(C)=O)cc1`, the signal change vs control minus 3*SD hit threshold (margin above threshold, higher = more increase) is -22.3%.

`FC(F)(F)c1cnc2c(c1)[nH]c(=S)n2-c1ccc(Cl)cc1`: the signal change vs control minus 3*SD hit threshold (margin above threshold, higher = more increase) is -16.7%. The value for `CC(CCc1ccccc1)NC(=S)NC(=O)c1ccco1` (centres undefined) was 0%; that for `CC(C)(C)c1ccc(C(=O)NC(=S)N2CCCCCC2)cc1` was -12.4%. The value for `O=C(NC(=S)NCc1ccccc1)c1ccc(Br)o1` was 39.2% (active). For `O=C(NC(=S)N1CCCCCC1)c1ccc(Cl)cc1Cl`, the signal change vs control minus 3*SD hit threshold (margin above threshold, higher = more increase) was -16.7%. Take `CC(C)(C)NC(=O)C(=O)NNC(=O)COc1ccccc1`: the signal change vs control minus 3*SD hit threshold (margin above threshold, higher = more increase) was -32.8%.

Regarding `CN(C)CCOC(=O)C1(c2ccccc2)CCCC1`, the signal change vs control minus 3*SD hit threshold (margin above threshold, higher = more increase) is -31.9%. As for `O=C(NC(=S)NCc1ccccc1)c1cccs1`, the signal change vs control minus 3*SD hit threshold (margin above threshold, higher = more increase) is -11.1%. For `O=C(NC(=S)Nc1nc(-c2ccccc2)cs1)c1cncc(Br)c1` the value was -17.9%. The value for `O=c1[nH]c(C(Cl)(Cl)Cl)nc2ccc3ccccc3c12` was -12%; that for `CCn1c(=S)[nH]c2sc3c(c2c1=O)CCCC3` was 8.5% (active).

As to `CCN(CC)S(=O)(=O)c1cc(OC)ccc1N=Nc1ccc(O)c2ncccc12`, the signal change vs control minus 3*SD hit threshold (margin above threshold, higher = more increase) is 5.8% (active).

In the case of `O=C(C1CC(=O)N(c2ccc3c(c2)OCCO3)C1)N1CCCC(C(F)(F)F)C1` (centres undefined), the signal change vs control minus 3*SD hit threshold (margin above threshold, higher = more increase) is -31.3%. For `S=C(Nc1ccc(Cl)cc1)c1nc2ccccc2s1` the value was 10.2% (active).

Turning to `CC1(C)CC(NC(=O)c2ccc(Cl)cc2Cl)CC(C)(C)N1`, the signal change vs control minus 3*SD hit threshold (margin above threshold, higher = more increase) is -35.9%.

In the case of `Clc1ccc(Nc2nc3cccnc3s2)cc1`, the signal change vs control minus 3*SD hit threshold (margin above threshold, higher = more increase) is -29.8%. The value for `CCOC(=O)N/N=C/C=C/c1ccccc1[N+](=O)[O-]` was -14.5%; that for `CCOC(=O)C1=NN(C(=O)c2ccccc2)C(O)(c2ccc(C)cc2)C1` (centres undefined) was -27.5%.

Take `Cc1cccc(C(=O)NC(=S)NNC(=O)c2ccc(Cl)cc2)c1`: the signal change vs control minus 3*SD hit threshold (margin above threshold, higher = more increase) was -44.5%. The value for `CCCCCN(C(=O)CCC(=O)OCC(=O)N(C)C1CCCCC1)c1c(N)n(CCCC)c(=O)[nH]c1=O` was -20.9%; that for `CC[C@@H](C(=O)[C@@H](C)[C@@H](O)[C@H](C)CCc1ccc(C)c(O)c1C(=O)O)[C@H]1O[C@](CC)([C@H]2CC[C@](O)(CC)[C@H](C)O2)C[C@@H]1C` was 58.8% (active); that for `Oc1c(Br)cc(Cl)cc1C=Nc1ccccc1Br` was -1.8%. In the case of `CC(=O)c1c(N2CCCC2)[nH]c(-c2ccccc2)nc1=S`, the signal change vs control minus 3*SD hit threshold (margin above threshold, higher = more increase) was -21.2%.

On to `Cc1ccc(-c2onc3ccc(Cl)cc23)cc1`, for which the signal change vs control minus 3*SD hit threshold (margin above threshold, higher = more increase) is -25.3%. As to `COc1ccc(C2/C(=C(/O)c3ccc(Br)cc3)C(=O)C(=O)N2C)cc1` (centres undefined), the signal change vs control minus 3*SD hit threshold (margin above threshold, higher = more increase) is -34.2%.

As for `CCOC(=O)Cc1csc(NC(=S)NC(=O)c2ccc(Cl)cc2)n1`, the signal change vs control minus 3*SD hit threshold (margin above threshold, higher = more increase) is -26.4%. For `O=c1[nH]c2ccc(S(=O)(=O)NCc3ccccc3)cc2[nH]1` the value was -30.8%.

In the case of `O=C(CNC(=S)NC(=O)c1ccc(Br)o1)c1ccccc1`, the signal change vs control minus 3*SD hit threshold (margin above threshold, higher = more increase) was -26.3%. With `Cc1ccc(-n2c(=S)[nH]c3sc4c(c3c2=O)CCC4)cc1`, the signal change vs control minus 3*SD hit threshold (margin above threshold, higher = more increase) is -20.7%.

`O=C1C(c2ccccc2)C(c2ccccc2)NC(c2ccccc2)C1c1ccccc1` (centres undefined): the signal change vs control minus 3*SD hit threshold (margin above threshold, higher = more increase) was -27.2%. The value for `COc1ccc2nc(N3CCCCC3)c(/C=C3\SC(=S)NC3=O)cc2c1` was -33%; that for `CCC1CCCCN1C(=S)NC(=O)c1ccc([N+](=O)[O-])cc1` (centres undefined) was -2.3%.

Consider `Cc1ccc(Nc2nc(C)cs2)cc1`, for which the signal change vs control minus 3*SD hit threshold (margin above threshold, higher = more increase) was -10.7%. The value for `CC(=O)c1n[nH]nc1NC(=O)c1ccccc1` was -17.2%; that for `COC(=O)n1c(=S)oc2cc(Cl)ccc21` was -22.1%.
